Assay results taken from the supplement of paper PMC10477191.
± gives the standard deviation of the averaged measurements.

The compounds below were run on Drosophila ezoana antennal basiconic sensillum ab2 (assay: odor-evoked OSN spike response (post minus pre-stimulus); higher = stronger neuronal excitation). Details: odor dilution: 10^-4.
Method: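 Single sensillum recordings from antennal basiconic sensilla of D. ezoana. A 500 ms pulse of odorant (10^-4 in mineral oil or DMSO) was delivered; the response is the change in action potential frequency between the 1 s pre- and post-stimulus windows (spikes/s).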

Row | SMILES | odor-evoked OSN spike response [spikes/s]
1 | CC(C)=O [acetone] | 73.7 ± 37
